# Shown are actives, neighbours in structure and some others; about 4.2% of the full set was active somewhere.
# TIM10 inh: TIM10 yeast growth inhibition; actives 1.4% (n = 330,000); inhibition, % at 10 µM; S. cerevisiae TIM10 strain growth, BacTiter-Glo luminescence, 24 h;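 active means inhibition of 40% or more at the single tested concentration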;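 further: wild-type TIM10 isogenic control strain grown at permissive 25 °C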
# tim23-1 inh: inhibits growth of tim23-1 mutant yeast; S. cerevisiae tim23-1 growth, BacTiter-Glo luminescence, 24 h; inhibition, % at 20 µM; actives 1.3% (n = 330,000);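 active means growth inhibition of the mutant yeast at or above 50%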;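 further: temperature-sensitive mutant grown at 25 °C; plate controls were DMSO-treated mutant yeast for no effect and medium wells lacking yeast for full effect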
# NALP3 yeast inh: blocks the NALP3 inflammasome reconstituted in yeast; actives 0.39% (n = 330,000); inhibition, % at 10 µM; Yeast reconstituted NLRP3/ASC/caspase-1, beta-gal luminescence, 24 h;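 active means inhibition of 50% or more; inactive means inhibition below 50%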;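 further: plate controls were induced DMSO wells for no effect and uninduced yeast grown without galactose for full effect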
# tim10-1 inh: inhibits growth of tim10-1 mutant yeast. S. cerevisiae tim10-1 ts strain growth, BacTiter-Glo, 24 h. inhibition, % at 20 µM. actives 2.2% (n = 330,000). AID 463190;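 active means inhibition of at least 40%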;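 further: mutant grown at 25 °C; 0% = DMSO wells with yeast and 100% = wells holding no yeast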
# PfHsp90 yeast 2: reduces growth (ATP signal) of yeast expressing P. falciparum Hsp90; S. cerevisiae expressing PfHsp90, BacTiter-Glo ATP, 48 h; yeast lacking PDR1 and PDR3 efflux regulators; actives 0.32% (n = 310,000); inhibition, % at 9.4 µM;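 active means every replicate shows inhibition above about 80%, whatever the replicate mean, limit read from the data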;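 further: 0% = DMSO neutral controls and 100% = 20 µM radicicol positive controls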
# NALP1 inh: NALP1 inhibition; S. cerevisiae NALP1/ASC/caspase-1 growth, X-gal OD620, 72 h; inhibition, % at 10 µM; actives 0.61% (n = 280,000); AID 2071; in the data active means inhibition mostly above about 24%, no sharp cut-off; inactive means mostly below about 32%
# tim23-1 confirm: confirmation of tim23-1 mutant yeast growth inhibitors. shares compounds with tim23-1 inh. S. cerevisiae tim23-1 growth, BacTiter-Glo luminescence, 24 h. inhibition, % at 20 µM. actives 83% (n = 4,400). AID 463218;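 active means inhibition above about 39% in either of two replicate wells at 20 µM, limit read from the data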;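 further: temperature-sensitive tim23-1 mutant grown at 25 °C; 0% = DMSO wells with yeast and 100% = medium wells without yeast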
# * marks the source's active call; other numbers are inactive results; . = no result given.
SMILES,TIM10 inh,tim23-1 inh,NALP3 yeast inh,tim10-1 inh,PfHsp90 yeast 2,NALP1 inh,tim23-1 confirm
CC(=O)c1cccc(NC(=O)c2csc3c2CCCCC3)c1,19,18,10,32,-39,8,.
OCC1OC(n2cnc3ccccc32)CC1O (stereo not given),0,1,9,-8,-2,7,.
Nc1ncnc2c1ncn2[C@@H]1O[C@H](CO)C[C@@H]1O,-2,56*,44,37,.,25,59*
CSc1cccc(NC(=S)N(Cc2ccccc2)Cc2cccnc2)c1,25,3,3,19,-69,-3,.
COc1ccc(B(O)O)c(CN2CCN(C(=O)OC(C)(C)C)CC2)c1,.,.,.,.,-20,.,.
COc1ccc(CNC(=O)CCC(=O)Nc2nnc(CC(C)C)s2)cc1,-8,9,17,-17,6,3,.
N#CCCN1CCN(CCC#N)C1=S,.,.,.,.,-10,.,.
CC(C(=O)NCCCN1CCOCC1)n1cccc1C(=O)c1ccccc1 (stereo not given),-12,6,15,7,6,2,.
CCN(CC)c1ccc(/C=N/NC(=O)OC)c(O)c1,26,59*,49,16,-8,4,36
O=C(Oc1coc(CSc2ncccn2)cc1=O)c1ccco1,29,16,-2,22,2,6,.
Oc1ccccc1-c1cc(-c2ccccc2)n[nH]1,18,71*,36,-9,38,.,60*
Cc1ccc(/C=C(\NC(=O)c2ccc(C)cc2)c2nc(=S)[nH][nH]2)cc1,28,53*,5,21,0,8,36
Oc1ccc(N=C/C=C/c2ccc(Br)cc2)cc1-c1nc2ccccc2s1,30,64*,25,23,.,20,44*
CC1CCc2c(sc3nc(C(C)(C)C)nc(N4CCN(C(=O)CCl)CC4)c23)C1 (stereo not given),24,50*,14,21,59,-20,53*
Cc1cccc(C(=O)Nc2ccc(C(=O)/C=C/c3cccnc3)cc2)c1,.,.,.,.,-58,35,.
CCN(CC)c1ccc(/C=C2/C(=O)ON=C2C)cc1,17,56*,11,32,-1,32,60*
Fc1ccc2[nH]c3c(N4CCc5ccccc5C4)ncnc3c2c1,18,14,16,7,.,6,.
CCOC(=O)Nc1sc2nc(C)cc(C)c2c1-n1cccc1,13,51*,29,29,.,12,29
COc1cccc(-n2nnnc2SCC(=O)N2CCCc3ccccc32)c1,37,58*,18,35,-5,16,54*
COc1cccc(-c2c(C#N)c(N)nc3c2c(C)nn3-c2ccccc2)c1O,10,51*,6,17,-3,12,27
C=C1c2cccc(OC)c2O[C@H](C(=O)OCC)[C@@H]1CC(CC)CCCC (stereo not given in full),16,51*,.,27,-15,.,36
O=Cc1cc2cc3c(cc2nc1Cl)OCCO3,13,73*,2,15,.,21,52*
COc1cccc(OCc2cc(C(=O)N3CCC(c4ccncc4)CC3)no2)c1,13,32,16,34,14,21,.
CC(C)(C)c1ccc(NC(=O)c2ccsc2)cc1,25,56*,41,24,.,6,48*
O=C(O)CC1(CC(=O)Nc2ccc(Oc3cccc(C(F)(F)F)c3)nc2)CCCC1,15,-1,14,-4,.,10,.
COc1ccccc1CNC(=O)CN1CCN(c2ccc(C(C)=O)cc2)CC1,17,5,-11,2,-4,-17,.
C/C(N)=C(/C#N)C(=O)COC(=O)c1ccc(NC(N)=O)cc1,-16,11,-4,-1,-2,.,.
Cc1cc(N2CCC(C(=O)NC3CC3)CC2)nc(-c2ccccc2)n1,2,20,8,14,12,-15,.

# Screens from PubChem.
